A selection: hits, their analogues and other compounds. The true share with any hit is near 2.2%.
TWEAK Fn14 block: TWEAK-Fn14 signaling inhibition; TWEAK-stimulated Fn14 reporter cells, luciferase luminescence, 8 h; inhibition, % at 10 µM; 2% of 360,000 active; in the data active = inhibition above about 50%
HSP90 inh: inhibitors of HSP90 luciferase refolding in rabbit reticulocyte lysate; inhibition, % at 5.6 µM; luciferase refolding luminescence, 3 h; 0.91% of 290,000 active;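 active = inhibition above the screen-wide mean plus 3 SD, computed separately per campaign, cut at about 16% in these data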;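 also: 0% = DMSO wells and 100% = 60 µM geldanamycin wells; inhibitors lower the luminescence because luciferase stays unfolded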
TROY NFkB inh: inhibitors of TROY-dependent NF-kB signaling; 0.98% of 360,000 active; inhibition, % at 10 µM; Q293 LMP1-TROYcd NF-kB luciferase reporter, 4 h;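 active = compounds whose plate-normalised and pattern-corrected inhibition of the luciferase reporter signal at the single screening dose is 50% or more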
LGR2 inh: inhibitors of bursicon-induced Drosophila LGR2 receptor cAMP signaling; HEK293 LGR2, CRE-luciferase, bursicon-stimulated, 4 h; inhibition, % at 9.99 µM; 0.35% of 380,000 active;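 active = drop in luminescence signal, shown as inhibition above about 50% in the replicate tests, limit read from the data, passing the limit was not always enough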;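 also: agonist challenge used bursicon conditioned medium at about half maximal strength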
Active calls of the source: *; ? = inconclusive; nt = not tested or not shown.

SMILES	TWEAK Fn14 block	HSP90 inh	TROY NFkB inh	LGR2 inh
COc1ccc(C(=O)Nc2ccc3c(c2)C(=O)c2ccccc2C3=O)cc1OC	-29	2	-45	-13
O=C(C[C@@H]1CC[C@H]2[C@@H](COC[C@@H](O)CN2CC2CCCC2)O1)NCc1ccc(Cl)cc1	nt	nt	nt	8
COC(=O)N1C(=O)[C@@](c2ccccc2)(C(C)C)N1C(=O)OC	61*	0	19	nt
Cc1ccc(S(=O)(=O)N2CCOCC2)cc1NC(=O)CN1CCN(c2ccc(O)cc2)CC1	78*	1	49	-13
COc1ccc(CC(=O)N2CCCc3ccccc32)cc1	50*	3	35	nt
CN(C)C(=O)N1CCN(S(=O)(=O)c2ccc3ccccc3c2)CC1	101*	-1	-8	-6
Cn1c(=O)c2c(ncn2CCC(=O)N/N=C/c2cccnc2)n(C)c1=O	84*	1	0	nt
C[C@H](CO)N1C[C@H](C)[C@H](CN(C)S(C)(=O)=O)Oc2c(NS(C)(=O)=O)cccc2C1=O	nt	nt	nt	-7
O=C(Nc1ccc(F)cc1)N[C@@H]1C=C[C@H](CC(=O)N2CCCCC2)O[C@@H]1CO	nt	nt	nt	0
Cc1ccnc(N/C=C(/NC(=O)c2ccccc2)C(=O)N/N=C\c2ccc(F)cc2)n1	101*	4	80*	nt
COc1ccc(-n2c(C)cc(/C=C3\C(=O)NN(c4ccccc4)C3=O)c2C)cc1	2	-8	-76	-59
CN(C(=O)/C=C/c1cnc2ccccc2c1)C1CCCCC1	52*	12	32	37
Cc1ccc(-c2nnc(N3CCN(C(=O)COc4cccc(C)c4)CC3)c3ccccc23)cc1	-12	8	35	nt
CO[C@@H]1CN(C)C(=O)c2cc(NC(C)=O)ccc2OC[C@@H](C)NC[C@@H]1C	nt	nt	nt	18
CC1=NN(c2ccccc2)C(=O)/C1=C\c1ccc(Oc2ccc([N+](=O)[O-])cc2[N+](=O)[O-])cc1	5	16*	40	17
CN(C)CC(=O)Nc1ccc2c(c1)[C@@H]1C[C@H](CC(=O)N3CCCCC3)O[C@H](CO)[C@@H]1O2	nt	nt	nt	2
O=C(C[C@@H]1C=C[C@@H](NC(=O)NC2CCCCC2)[C@H](CO)O1)NCc1ccccc1	nt	nt	nt	0
CCc1ccc(CNc2ccc3c(c2)ncn3C(C)(C)C)cc1	82*	0	66*	-109
Cc1cc(=O)n2[nH]c(C)c(-c3ccccc3)c2n1	-14	1	-13	nt
Cc1ccccc1-c1cn(-c2ccccc2)c(=S)[nH]1	-23	5	-8	13
COc1ccc(NC(=O)CSc2cc(C)nc3c(-c4ccccc4)cnn23)cc1	22	1	56*	nt
O=C(COc1ccccc1)OCC(=O)N1CCCc2ccccc21	0	nt	60*	10
O=C(CC1CC1)N1CC(=O)N2[C@H](C1)[C@@H](c1ccc(C#Cc3ccccc3)cc1)[C@@H]2CO	nt	nt	nt	3
C=C1C(=O)C=C[C@]2(C)C[C@@H]3OC(=O)[C@](C)(O)[C@H]3C[C@@H]12	55*	nt	-4	35
COc1cccc(S(=O)(=O)Nc2ccc3c(c2)OCCO3)c1	76*	5	52*	0
SMILES	TWEAK Fn14 block	HSP90 inh	TROY NFkB inh	LGR2 inh
CC(=O)n1c(-c2ccccc2)c(CO)c2ccccc21	-9	1	17	-12
C/C(=N\Nc1ccc(C(=O)O)cc1)c1nc2ccccc2n1C	nt	2	nt	nt
O=C(C1CCCC1)N1CC2(C1)[C@H](c1ccccc1)[C@@H](CO)N2CC1CC1	nt	nt	nt	-2
Cc1cc2ccccc2n1CCNC(=O)C(C)(C)C	2	nt	2	32
CCOC(=O)N1CCC(NC(=O)CCC(=O)N2CCOc3ccccc32)CC1	64*	-2	nt	nt
NCC[C@@H]1CC[C@@H](NS(=O)(=O)Cc2ccccc2)[C@@H](CO)O1	nt	nt	nt	2
CN(C(=O)c1cccc(NC(=O)Cc2ccc(NC(=O)C3CCCN(C(=O)CCc4ccccc4)C3)cc2)c1)C1CCCCC1 (stereo unspecified)	89*	nt	62*	8
COc1ccc2c3c(n(C)c2c1)[C@@H](CO)N(Cc1ccncc1)CC31CCN(C(=O)NC(C)C)CC1	nt	nt	nt	15
Cc1ccc(S(=O)(=O)Nc2nc3ccccc3nc2Nc2cccc(S(=O)(=O)N3CCCC3)c2)cc1	69*	0	54*	3
CCC(=O)Nc1ccccc1-c1nnn(CC(=O)N2c3ccccc3CC2C)n1 (stereo unspecified)	0	0	5	19
O=C(CN1C(=O)c2ccccc2S1(=O)=O)c1ccc(OC(F)F)cc1	98*	0	82*	nt
Cc1ccc(C(=O)N/C(=C\c2sccc2C)C(=O)NCc2ccncc2)cc1	14	-5	-8	13
C=CCn1c(SCC(=O)Nc2sccc2C(N)=O)nc2sc(CC)cc2c1=O	72*	-4	48	nt
CCc1c(C(=O)N/N=C/c2ccc(OCc3ccc(F)cc3)c(OC)c2)nnn1-c1nonc1N	55*	6	14	-14
COc1ccc(S(=O)(=O)N(C)C[C@@H]2Oc3ccc(NS(=O)(=O)c4ccccc4)cc3C(=O)N([C@H](C)CO)C[C@@H]2C)cc1	nt	nt	nt	-1
COc1cc(CNc2ncnc3c2[nH]c2ccc(C)cc23)cc(OC)c1	24	0	50*	23
Cc1ccc(NS(=O)(=O)c2cc(NC(=O)c3ccc4c(c3)NC(=O)CS4)ccc2Cl)c(C)c1	66*	5	49	3
COc1ccc2[nH]c3c(N4CCc5ccccc5C4)ncnc3c2c1	92*	-5	69*	79*
CC(C)(C)OC(=O)CNC(=O)c1[nH]cnc1C(=O)NCC(=O)OCc1ccccc1	26	-2	-1	3
COCC(=O)Nc1ccc2c(c1)C(=O)N(C)C[C@H](OC)[C@@H](C)CN(Cc1cncnc1)[C@@H](C)CO2	nt	nt	nt	-2
COc1ccc2[nH]c3c(c2c1)CC(C)NC3=O (stereo unspecified)	71*	-1	50	28
CCS(=O)(=O)N1CC(=O)N2[C@H](CO)[C@H](c3ccc(-c4ccc(C)cc4)cc3)[C@@H]2C1	nt	nt	nt	4
COc1ccc(N=C2S/C(=C\c3ccc(Cl)c([N+](=O)[O-])c3)C(=O)N2CCN(C)C)cc1	60*	2	81*	?
Cc1sc(N=Nc2ccc(N(C)C)cc2)[n+]([O-])c1C	61*	nt	63*	-1
C[C@@H]1CN([C@@H](C)CO)C(=O)c2cc(-c3ccccc3F)cnc2O[C@H]1CN(C)C(=O)NC1CCCC1	nt	nt	nt	2
N#Cc1ccc(-c2ccc(OCC(O)Cn3nnc4ccccc43)cc2)cc1 (stereo unspecified)	37	0	52*	nt
N/C(=N\OC(=O)c1ccc(Cl)cc1)c1[nH]ncc1Br	65*	4	18	61*
CC(C)=CC(=O)N1CC[C@@H](N2CCN(c3ccccc3F)CC2)[C@H](O)C1	1	-2	-1	1
CO[C@H]1CN(C)C(=O)c2cc(NC(C)=O)ccc2OC[C@@H](C)N(CC2CC2)C[C@@H]1C	nt	nt	nt	1
COc1cccc(C(=O)Nc2ccc3c(c2)OC[C@@H](C)N(C)C[C@H](C)[C@H](OC)CN(C)C3=O)c1	nt	nt	nt	34

Screens deposited in PubChem by several laboratories.
